# Changes are numbered by the printed parent chain. Whole data set: some 5,800 sequences, median “enrichment r” near 0.68, cut for the highest 2% near 11. The list comes from a sample in which the highest values are over-represented; it also holds similar and randomly drawn sequences.
# T1: UNK ZnF1-6 (called full-length) (human, UniProt Q9C0B0 30-357)
# T1 sequence: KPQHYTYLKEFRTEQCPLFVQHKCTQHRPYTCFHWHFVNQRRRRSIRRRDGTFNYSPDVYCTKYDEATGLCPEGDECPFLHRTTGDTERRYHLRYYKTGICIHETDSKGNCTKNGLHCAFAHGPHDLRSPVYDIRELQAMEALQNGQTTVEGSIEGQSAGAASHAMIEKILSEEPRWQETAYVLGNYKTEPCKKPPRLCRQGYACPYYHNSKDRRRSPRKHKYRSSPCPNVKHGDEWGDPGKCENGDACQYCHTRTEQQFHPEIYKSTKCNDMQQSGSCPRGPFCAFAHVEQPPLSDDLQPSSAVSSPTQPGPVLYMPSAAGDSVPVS
# B1: chr10:98383567:98383797:-|three_prime_utr|ENSG00000119943|control|control|control (ssRNA)
# RNA: GGGAGUUCUACAGUCCGACGAUCCCACCCCUGAAUUCCAAGUGCUCCAUUGGAUCAGCUUCCCAGGAAGUUCAGCUUCGGGUUAGUACAUAAGGCCACCACAAUGCUCAAGAAAUUAUUUUAGAAAAAACGUACGAGUUACAUCAACAGAGGAUUGAGCAUCA
# B2: chr12:103777333:103777434:-|3pUTR|ENSG00000111696|msi1|total|mutant (ssRNA)
# RNA: GGGAGUUCUACAGUCCGACGAUCUCCUGAACAUUUACGGGCUAUGCAUUGGGAACUGCAGGGGCACAGUGAUGGGCAAAGAUCCGCUGCUUCCAGAAGGCUGAUUUCGUGGGCUCCACAAUGGUAAAACGCUGCUGUGAGUGGCAACAGAGGAUUGAGCAUCA
# B3: chr7:152122106:152122213:+|3pUTR|ENSG00000178234|unk|total|mutant (ssRNA)
# RNA: GGGAGUUCUACAGUCCGACGAUCAGUGGUUUUUAUCUGAUCAGGAACUUGUCAUGAUUUCCUUUCUCCGACUUCACCGGAGACCGUGCUUUAAAAAAAAAAAAAACUUCUAUUAUUUGUUCCGUAUGUUGUAAGCCGAUCAUUCAACAGAGGAUUGAGCAUCA
# B4: chr4:56502255:56502306:+|3pUTR|ENSG00000174780|msi1_unk|FALSE|overlapping (ssRNA)
# RNA: GGGAGUUCUACAGUCCGACGAUCAUUUCAGCUGGAGUCUGAAGAUACUUGUUUCUGUUCAAGUCCCACUUUAAAUUAUGUCUUAGGAGACUGAAAGUGGAAUCUUCUGAGCAUUCCUAAAUAUCUGCUUAGAAAUAUCAUGUGCAACAGAGGAUUGAGCAUCA
# B5: chr17:61865808:61865921:-|3pUTR|ENSG00000108506|unk|FALSE|unique (ssRNA)
# RNA: GGGAGUUCUACAGUCCGACGAUCUUCUAUGAGAAUGAGUUUGUAGCUGUUUCAAAUCAUGAAGUGCAUAGUAUCACAUGUGAUAGAAUAUUUAUAACUUUUUAUUAGAUGCUUAAUGUUCAAUUAAGUAAUUUUGAUGUGAAACAACAGAGGAUUGAGCAUCA
# B6: chr14:100278170:100278208:+|3pUTR|ENSG00000100811|msi1_unk|FALSE|overlapping (ssRNA)
# RNA: GGGAGUUCUACAGUCCGACGAUCGCUAUCUUAAUUUUGGUUGUAUUCUUUGAUGUUAACACAUUUUGUAUAAUUGUAUCGUAUAGCUGUAUUGAAUCAUGUAGUAUCAAAUAUUAGAUGUGAUUUAAUAGUGUUAAUCAAUUUCAACAGAGGAUUGAGCAUCA
# B7: chr21:14371318:14371404:-|3pUTR|ENSG00000155304|msi1_unk|total|mutant (ssRNA)
# RNA: GGGAGUUCUACAGUCCGACGAUCUAUGAAUAACAAUCUGAAGUCUUUUCAUAAAAAAAAUUAAUAAACUUCCGUUGUACAUUCCGCCAGUGUUAUUUGAAGUAUGUAACUUUUAAAAUAUUAAGUGUCUUGUAUGAUCCGAAUCAACAGAGGAUUGAGCAUCA
# B8: chr5:160402147:160402258:-|3pUTR|ENSG00000164609|unk|FALSE|unique (ssRNA)
# RNA: GGGAGUUCUACAGUCCGACGAUCAUGGUUUACAUUACCGUUUGUUUUCAUUGUGAUUGCCCCUAUGUAACAAUCAUGAAUAUUAGAUUUUUUAAAUUGUAGAAUAUCCUAAUAUUUAUAGCCAGCAGCUGUUACUUUGUUUGUCAACAGAGGAUUGAGCAUCA
# B9: chr7:152122106:152122213:+|3pUTR|ENSG00000178234|unk|FALSE|unique (ssRNA)
# RNA: B3 RNA with C67U, C68A, C76U, C77A, C83U, C84A, C121U, C122A, C135U, C136A
# B10: chr10:121957106:121957207:-|3pUTR|ENSG00000107672|msi1|FALSE|bound_elsewhere (ssRNA)
# RNA: GGGAGUUCUACAGUCCGACGAUCUGUAUCGUACAUAUUGUAUGAUUCAACAUUUUUAAAGGCAGAUUGUUUUUAGUAAAAUGUAGCUUUUGAUAGUUAAUAAAUUUGUCAUGGUUGUCUUUGAUUAAAGGAAACUCACCGCCACAACAGAGGAUUGAGCAUCA
# B11: chr11:101890673:101891278:-|three_prime_utr|ENSG00000187151|control|control|control (ssRNA)
# RNA: GGGAGUUCUACAGUCCGACGAUCGUAAUGCAAGUUCUACAAUGAUAAUAUAUUAAAGAUUUUUAAAAGUUUAUCUUUUCACUUAGUGUUUCAAACAUAUUAGGCAAAAUUUAACUGUAGAUGGCAUUUAGAUGUUAUGAGUUUCAACAGAGGAUUGAGCAUCA
# B12: chr17:32711987:32712195:-|CDS|ENSG00000176658|control|control|control (ssRNA)
# RNA: GGGAGUUCUACAGUCCGACGAUCUCCUUCAGACAAAGAGGCUGUCAAGAAACUAAUUGAACGGUGUGGUUUUCAGGAUGAUGUAGCUUAUGGGAAGACCAAAAUUUUCAUUCGAACACCCCGAACAUUGUUUACCUUGGAAGACAACAGAGGAUUGAGCAUCA
# B13: chr12:293013:293114:-|CDS|ENSG00000073614|unk|FALSE|bound_elsewhere (ssRNA)
# RNA: GGGAGUUCUACAGUCCGACGAUCACUAAAAGUGAAAGGAAAGGACUCUUCAGAGAAGAAACGGAAACGGAAGCUAGAAAAGGUAGAGCAACUUUUUGGAGAAGGAAAACAGAAGUCCAAGGAGUUAAAGAAAAUGGACAAACCCAACAGAGGAUUGAGCAUCA
# B14: chr1:228098150:228098251:+|3pUTR|ENSG00000143761|msi1_unk|total|mutant (ssRNA)
# RNA: GGGAGUUCUACAGUCCGACGAUCGCACCGUGCUGUAAAUGUGGCAGACGCAGCCUGCGGCCAGGCUUUUUAUUUAAUGUAAACCGUUUUUGUUUCCAAUGAGGCAGUUUCUGGUACUCCUAUGCAAUAUUACUCAGCUUUUUUCAACAGAGGAUUGAGCAUCA
# B15: chr7:50445662:50445763:-|CDS|ENSG00000132436|msi1|FALSE|unique (ssRNA)
# RNA: GGGAGUUCUACAGUCCGACGAUCGUUAUCUCAACGGGGAGAUGGUGAGCAUGAAUCUUCUAGAAGGAUAAAAACAGAAUUUUUAGUUCAAUUAGAUGGAGCAACAACAUCUUCUGAAGAUCGUAUCCUAGUGGUGGGAGCAACCAACAGAGGAUUGAGCAUCA
# B16: ENSG00000198589:be:win_8701|3pUTR|ENSG00000198589|bound_else_gene|NA|bound_elsewhere_windowed (ssRNA)
# RNA: GGGAGUUCUACAGUCCGACGAUCUGUAGUCUUUGCUUGACUUUUUUGGGGGGGAUUAGCAAAGCAGAAAACUGGCUGCUGGGUUCUGUAGUUUUAAAAAAUCUAUAUUUUUAGUCAUAAUGAGAAGUCUAUUUUCACCAAUUACAACAGAGGAUUGAGCAUCA
# B17: chr21:43695798:43695899:+|3pUTR|ENSG00000160208|msi1|FALSE|unique (ssRNA)
# RNA: GGGAGUUCUACAGUCCGACGAUCACAAUAUUUUGUAAAAUGAUGCUUCCCCCUUCUCCAUGGUCUAGUCAAUUUUGUACAAUUAGGUAUCUGACUUUACAAGUUUGUUAUCCUUUCUAAUUUUUACUGAACUGAAAGCACAAACAACAGAGGAUUGAGCAUCA
# B18: chr12:123662440:123662541:+|3pUTR|ENSG00000111358|unk|FALSE|unique (ssRNA)
# RNA: GGGAGUUCUACAGUCCGACGAUCAAUGGAAAUCACAAUUUUAAGUCUAGGAAAUAAAGUAUUAUAUAUACUUUCAAACAAGCUAGCAAGGCUUUUAUUAUUACUUUUUUAUUUGAAAUAUCUUAUAUAUUUGGUUAGUUCUGUCAACAGAGGAUUGAGCAUCA
# B19: chr4:150265445:150265561:-|3pUTR|ENSG00000198589|unk|total|mutant (ssRNA)
# RNA: GGGAGUUCUACAGUCCGACGAUCGGAUCCGCAAAGCAGAAAACUGGCUGCUGGGUUCUGCCGUUUUAAAAAAUCUAUAUUUUCCGUCAUAAUGAGAAGUCUAUUUUCACCAAUUAUGGAAACAUACAGUGGAGCAAGUAAACCCAACAGAGGAUUGAGCAUCA
# B20: chr9:122240152:122240253:-|3pUTR|ENSG00000119446|msi1|FALSE|unique (ssRNA)
# RNA: GGGAGUUCUACAGUCCGACGAUCCUUCUUGGAGUAUAGAAUUCACCAUUUUAUCCGUAAGUCUUCAAAGGAUUAUGGUGGACUAGAACUUACAUAGUGCAAAAUAGUCUUCUAUUUUUAAUAGGAACUUAGAAAAAACUUAGACAACAGAGGAUUGAGCAUCA
# B21: ENSG00000120802:stop:overlap|stop_codon|ENSG00000120802|stop_codon|NA|stop_codon (ssRNA)
# RNA: GGGAGUUCUACAGUCCGACGAUCGUGGAACAUUAUUUGGAGGAGAAGUAUGCAAAGUAAUUAAAAAGCGUGGAAAUAAACACUAGUAAAAUUAAGGACAAAAAGACAUCUAUCUUAUCUUUCAGGUACUUUAUGCCAACAUUUCAACAGAGGAUUGAGCAUCA
# B22: chr3:121431430:121432303:-|three_prime_utr|ENSG00000051341|control|control|control (ssRNA)
# RNA: GGGAGUUCUACAGUCCGACGAUCUGGAAAGAACAGAGAUUACCCUUUCACCUACCUCAGCAAAACAAACUUUCAAGUCUUGAUAGACUUAGCCUAGUAAUUUUAUAGUGAGAGUUUCAAACUAUAUAUCAGUGUCUAUAGCAUCAACAGAGGAUUGAGCAUCA
# B23: chr6:119178661:119178762:-|3pUTR|ENSG00000111885|msi1|FALSE|unique (ssRNA)
# RNA: GGGAGUUCUACAGUCCGACGAUCGAAAGAAGCUUUGCCAAUUUUACUUAUUCGUGAUCAAUCAAGGAAAAUCUAAUAAAUUUUAGGCCAAAUAAGAAUAUAGCAUAUUUAGUAUGGUUAUAGUCAACACAGAGAUCACAACUUCAACAGAGGAUUGAGCAUCA
# B24: chr11:22846921:22847509:-|three_prime_utr|ENSG00000255359|control|control|control (ssRNA)
# RNA: GGGAGUUCUACAGUCCGACGAUCCUCCACCAUUUCGGAAAAAUAAACACAGUGCAAGUAUUUAAUAUCCAAGCUACAGGCUCUAGAAUUUUAUUAAAUGCCAUCUCUCACUACCAUAUUUUUCUUUCCUGUGGUAAACUUGAACAACAGAGGAUUGAGCAUCA
# B25: chr17:81921741:81921842:-|3pUTR|ENSG00000197063|msi1|FALSE|unique (ssRNA)
# RNA: GGGAGUUCUACAGUCCGACGAUCAAUUAUAUGUUUAAAAGUUAAAGAAAAAAGAGCUGCAGAGUAUUUAUAAAACUGUCUUUUAGAAAAAAAACAAGCAAGAAGACCAUUUGACCAUAUGAAUGGAAAAGGGAAGAAAGUAUACAACAGAGGAUUGAGCAUCA
# B26: chr8:74853834:74853946:+|3pUTR|ENSG00000137558|unk|FALSE|unique (ssRNA)
# RNA: GGGAGUUCUACAGUCCGACGAUCAAGUGCUUUUUUUUUUCUGAAUUAAUUAGGUAUUGGUAAAAUAUAUUUUUAAAUUUAGUUAGCUUUAUAAACACAAUUAGAAUUACAAUUAAUUAACAGAGGUAUAAUUGUCUCACUUUCCAACAGAGGAUUGAGCAUCA
# B27: chr4:150265445:150265561:-|3pUTR|ENSG00000198589|unk|FALSE|bound_elsewhere (ssRNA)
# RNA: B19 RNA with C28U, C29A, C60U, C61A, C83U, C84A
# Molecular target: T1, UNK ZnF1-6 (called full-length)
# Test: nsRBNS (natural sequence RNA bind-n-seq); RBNS binding buffer (assumed for nsRBNS): 25 mM Tris pH 7.5, 150 mM KCl, 3 mM MgCl2, 0.01% Triton X-100, 500 ug/ml BSA, 20 U/ml SUPERase-In, 4 C; UNK is unkempt and MSI1 is Musashi-1; names of the RNAs are library labels; protein concentration not given here; high values mean tight binding
row,Binder,binding signal [enrichment R]
1,B1,2.25
2,B2,0.856
3,B3,0.949
4,B4,0.869
5,B5,2.51
6,B6,14.1
7,B7,0.702
8,B8,5.04
9,B9,35
10,B10,13.5
11,B11,5.03
12,B12,0.434
13,B13,0.672
14,B14,0.896
15,B15,0.853
16,B16,29
17,B17,1.9
18,B18,12.5
19,B19,0.438
20,B20,41.4
21,B21,1.07
22,B22,8.5
23,B23,2.15
24,B24,0.713
25,B25,2.78
26,B26,171
27,B27,2.4

# From paper PMC12136788
